Screening results from PubChem.
SARS PLP yeast: blocks SARS-CoV papain-like protease in a yeast assay; S. cerevisiae expressing SARS-CoV PLpro, growth rescue; Potency, µM (doses to about 32.9 µM), hits mostly activators; 330,000 tested, 0.19% active; AID 485353; calls by dose curve; note: nearly all actives have a fitted effect of over 55% in size
AMA1-RON2 inh: inhibitors of Plasmodium falciparum AMA1-RON2 interaction. AlphaScreen AMA1-biotinylated RON2 peptide binding. Potency, µM (titrated, usually from 58.2 µM), hits mostly inhibitors. 360,000 tested, 0.2% active. AID 720542; note: nearly all actives have a fitted effect of over 45% in size
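AMA1 (3D7) with his tag at 25 nM final met compounds first, then biotinylated RON2 peptide at 25 nM; detection used donor plus acceptor beads, 10 µg/mL apiece, read by AlphaScreen after 30 min at room temperature.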
Pf growth 96h: P. falciparum growth inhibition at 96 hours; P. falciparum luciferase reporter growth, 96 h; Potency, µM (highest dose often 28.7 µM), actives largely listed as inhibitors; 320,000 tested, 6.9% active
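Plates of compound plus infected erythrocytes (2% hematocrit, 0.05% parasitemia final) incubate 96 hours, 37 C, 5% CO2. Detection reagent added; reduced luminescence from the parasites' luciferase reporter flags inhibition.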
Pf growth 48h: inhibits P. falciparum growth in the first generation, 48 h. 310,000 tested, 5.9% active. P. falciparum luciferase growth in erythrocytes, 48 h. Potency, µM (highest dose often 28.7 µM), hits mostly inhibitors
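In quantitative HTS format, infected erythrocytes bearing luciferase-reporter parasites were treated for a single generation at 37 C. Luminescence after adding detection reagent served as the growth measure.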
Numbers stand for hits; - = inactive; ? = inconclusive; . = no result given; ! = not confirmed by another sample; [ ] = remark or other dose. This is a sample that favours compounds with a hit; in the whole collection about 9.4% have one here. Unless noted, calls come from the whole dose curve; as a rule, active = well fitted curve in the direction sought with a large enough effect; inconclusive = small, poorly fitted or top-dose-only effect, or another doubt; inactive = no such curve, though single readings can be large; an effect the other way counts as inactive or inconclusive.

SMILES	SARS PLP yeast	AMA1-RON2 inh	Pf growth 96h	Pf growth 48h
Cc1cccc(NC(=S)N2CCN(S(=O)(=O)c3cccc(F)c3)CC2)c1	-	-	?	13µM
Cc1noc(C)c1C(=O)NCCc1ccc(Cl)cc1	-	-	.	-
c1ccc2oc(Cc3ccc(Cc4nc5ccccc5o4)cc3)nc2c1	-	-	13µM	-
Oc1ccc(COC2CCCC2)c2cccnc12	-	.	8.28µM	1.31µM
COc1cccc(CN(C)C(=O)CN2C(=O)NC(c3ccccc3)(c3ccccc3)C2=O)c1	-	-	10µM	10µM
Cc1ccc(NC(=O)N2CCC(NC(=O)c3ccccc3C)CC2)cc1	-	-	-	-
CC(=O)Nc1cccc(-c2csc(C(NC(C)=O)c3ccc(F)c(F)c3)n2)c1 (stereo not given)	.	-	.	.
Cc1cccc(N2C(=O)C3CCCN3C2=S)c1C (stereo not given)	-	-	?	13µM
O=c1cc(-c2nn[nH]n2)[nH]c(=O)[nH]1	.	-	.	.
COC(=O)c1ccc(C2c3c(oc4cc(C)c(C)cc4c3=O)C(=O)N2CCCN(C)C)cc1 (stereo not given)	-	.	-	5.2µM
CCCn1cc(SCC(=O)Nc2nnc(C)s2)c2ccccc21	-	-	-	-
O=C(CCN1CCN2CCCC2C1)N1c2ccccc2Sc2ccc(Cl)cc21 (stereo not given)	-	-	11µM!	?
CCCN1CNC(=S)N(Cc2ccccc2)C1	-	-	?	-
O=[N+]([O-])c1ccc(/C=[N+](\[O-])[C@@H]2CCCC[C@@H]2/[N+]([O-])=C/c2ccc([N+](=O)[O-])o2)o1	-	-	?	-[0.00184 µM]
COc1cccc(C2C(C(=O)Nc3ccc(C)cc3C)=C(C)Nc3ncnn32)c1OC (stereo not given)	-	-	-	12µM
Cc1ccc(/C=C/c2nc3ccccc3c(=O)[nH]2)cc1	-	-	-	-
CN(C)C(=O)c1cc(C(=O)Cc2ccccc2)c[nH]1	-	-	-	-[0.00184 µM]
CCN(c1ccccc1)S(=O)(=O)c1ccc(OC)c(NC(=O)c2ccccc2OC)c1	-	-	?	?
O=c1[nH]c(NCCO)nnc1Cc1ccccc1	-	-	-	-
CCCc1cc(=O)[nH]c(SCC(=O)N2CCN(S(=O)(=O)c3ccc(C)cc3)C2)n1	-	-	13.1µM	.
O=C(NCc1cccnc1)c1nc(-c2ccccc2)n(-c2ccccc2)n1	-	-	3.3µM	-
Oc1ccc(COc2cccc3ccccc23)c2cccnc12	-	.	5.22µM	2.62µM
N=c1c2c(-c3ccccc3)c(-c3ccccc3)n(Cc3ccco3)c2ncn1Cc1ccccc1	-	-	2.6µM	.
Cc1ccc2c(c1)c1c(n2CCc2ccc(C)nc2)CCN(C)C1	-	.	2.08µM	14.7µM
COc1cc(C(=O)N/N=C/c2ccc(OC(=O)N3CCOCC3)cc2)cc(OC)c1OC	-	-	-	-
SMILES	SARS PLP yeast	AMA1-RON2 inh	Pf growth 96h	Pf growth 48h
CC(C)n1cc(CN2CCN(CCc3ccccc3)C(CCO)C2)cn1 (stereo not given)	-	-	15µM	-
CCC(=O)NC(=S)NNC(=O)c1ccc([N+](=O)[O-])cc1	-	?	13µM	?
COc1ccc(C(=O)NNC(=O)Cc2ccc([N+](=O)[O-])cc2)cc1	-	-[2.32 µM]	-	-
CN1/C(=C/c2cccc[n+]2C)Sc2ccccc21	-	-	-	1.17µM
Cc1ccc(NC(=O)COC(=O)c2nn(-c3ccc(Cl)cc3)cc2O)cc1	-	-	.	.
Cc1ccc(-c2nc3c(c(=O)[nH]c(=O)n3CC(C)C)n2CC(C)C)cc1[N+](=O)[O-]	-	-	?	?
Cc1oc2ccc(O)c(CN3CCOCC3)c2c1C(C)O (stereo not given)	-	-	-	-
COCC(C)NC(=O)CCS(=O)(=O)c1nc(-c2ccc(OC)cc2)cc(C(F)(F)F)n1 (stereo not given)	-	-	9.28µM	-
CCN1C(=O)/C(=C\c2cn(-c3ccccc3)nc2-c2cccnc2)SC1=S	-	-	?	11.7µM
Cn1c(=O)[nH]c(=O)c2c1nc(CN1CCN(c3cccc(Cl)c3)CC1)n2CCc1ccccc1	-	-	-	?
CC(C)Cn1cnc2c(c(-c3ccccc3)c(-c3ccccc3)n2Cc2ccco2)c1=N	-	-	2.1µM	.
O=c1oc2c(CN3CCCCC3)c(O)ccc2c2c1CCCC2	-	-	?	.
COC(=O)N1CCN(S(=O)(=O)c2ccc(F)cc2)CC1	-	-	-	-
